# Inconclusive results are not listed. Activity calls are given as the source filed them. Calls come from the whole dose curve; as a rule, active = well fitted curve in the direction sought with a large enough effect in the repeat runs; inconclusive = weak or mixed curves; inactive = no such curve, though single readings can be large; an effect the other way counts as inactive or inconclusive.
# Assay: qHTS RealTime-Glo MT Cell Viability Assay in HepG2 cells - 16 hour (AID 1224885)
# Conditions: RealTime-Glo luminescence; series mostly up to 76.8 µM; activity change, negative = cytotoxic: at the top concentration
# In short: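 Tox21 10K library screened in qHTS format on HepG2 cells carrying RealTime-Glo reagents. Compounds were added after a 5 h preincubation, and the luminescent signal from continuous culture was measured repeatedly during 40 h treatment.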
# % is set by controls: 0 for no effect and ±100 for the full control effect.
# Note: nearly all actives have a fitted effect of over 50% in size.
row,Compound,"activity change, negative = cytotoxic"
1,CCCC(C)C(O)CC (centres undefined),0.559% (inactive)
2,CC(=O)Nc1ccc(OCCOCCOc2ccc(NC(C)=O)cc2)cc1,0.26% [at 35.3 µM] (inactive)
3,CC(C)OC(=O)C(C(=O)OC(C)C)=C1SC=CS1,-9.95% [at 35.3 µM] (inactive)
4,COC(=O)N/N=C/c1c[n+]([O-])c2ccccc2[n+]1[O-],0.531% [at 35.3 µM] (inactive)
5,CN1CCN(C(=O)C2CCCCC2)CC1,1.4% [at 35.3 µM] (inactive)
6,CC(=O)c1ccc2ccc3ccccc3c2c1,-7.21% (inactive)
7,CN(C)CCCN(C)C,0.141% [at 6.97 µM] (inactive)
8,CCCCCCCC(=O)N(C)C,0.621% (inactive)
9,CC(=O)c1c(C)cc(C(C)(C)C)cc1C,-12.1% (inactive)
10,C=CC(C)(CCC=C(C)C)OC(=O)C(C)C (centres undefined),3.13% (inactive)
11,CCOC(=O)COc1ccc2c(C)c(CCN(CC)CC)c(=O)oc2c1Cl,-0.136% [at 35.3 µM] (inactive)
12,O=C(OOC(=O)c1ccccc1)c1ccccc1,3.83% [at 35.3 µM] (inactive)
13,COc1ccc(Cl)cc1C,0.0726% (inactive)
14,CCN(CC)CC(=O)Oc1ccc(NC(C)=O)cc1,1.99% [at 35.3 µM] (inactive)
15,N[C@H]1C(O)O[C@H](CO)[C@@H](O)[C@@H]1O (some centres undefined),0.693% [at 35.3 µM] (inactive)
16,O=C1Nc2ccccc2C1=O,23.2% (inactive)

row,Compound,"activity change, negative = cytotoxic"
1,CN(C)c1ccncc1,1.61% (inactive)
2,COC(=O)c1c(C)cc(O)c(C)c1O,0.645% (inactive)
3,C[C@@H](CN1CC(=O)NC(=O)C1)N1CC(=O)NC(=O)C1,6.39% [at 35.3 µM] (inactive)
4,CCOC(=O)[C@H](CCc1ccccc1)N[C@H]1CS[C@H](c2cccs2)CN(CC(=O)O)C1=O,0.658% [at 35.3 µM] (inactive)
5,CCCCOCCCC,0.494% (inactive)
6,N=C(N)N,0.808% [at 35.3 µM] (inactive)
7,C=CCON/C(CCC)=C1\C(=O)CC(C)(C)C(C(=O)OC)=C1O,3.69% (inactive)
8,CC/C=C\CCOC(=O)c1ccccc1,-10.3% (inactive)
9,CCCCC(CC)COC(=O)CC#N (centres undefined),2.67% (inactive)
10,CC/C=C\CCCCCCCCCCOC(C)=O,0.951% (inactive)
11,Cc1ccc(OC(=O)CC(C)C)cc1,1% (inactive)
12,O=P(O)(O)C(O)(Cc1cccnc1)P(=O)(O)O,5.15% [at 35.3 µM] (inactive)
13,CCN1CCN(C(=O)N[C@@H](C(=O)N[C@@H]2C(=O)N3[C@@H]2SC(C)(C)[C@H]3C(=O)O)c2ccccc2)C(=O)C1=O,3.57% [at 35.3 µM] (inactive)
14,COc1cc2nc(N3CCN(C(=O)C4CCCO4)CC3)nc(N)c2cc1OC (centres undefined),-0.823% [at 35.3 µM] (inactive)
15,CC(C)C[P+](C)(CC(C)C)CC(C)C,-2.2% (inactive)

# Assay: qHTS RealTime-Glo MT Cell Viability Assay in HEK293 cells - 24 hour (AID 1224886); note: top concentration of the series differs between compounds
# Conditions: RealTime-Glo luminescence; series mostly up to 76.8 µM; activity change, negative = cytotoxicity: at the top concentration
# In short: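 Luminescence generated by NanoLuc from substrate produced by living HEK293 cells served as the viability signal. Each value reflects the reading at its stated time point during continuous 40 h compound exposure at 37 C.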
row,Compound,"activity change, negative = cytotoxicity"
1,CCCC(C)C(O)CC (centres undefined),17.5% (inactive)
2,CC(=O)Nc1ccc(OCCOCCOc2ccc(NC(C)=O)cc2)cc1,-1% [at 35.3 µM] (inactive)
3,COC(=O)N/N=C/c1c[n+]([O-])c2ccccc2[n+]1[O-],6.02% [at 35.3 µM] (inactive)
4,CN1CCN(C(=O)C2CCCCC2)CC1,0.371% [at 35.3 µM] (inactive)
5,C=CCCCCCCCCOC(C)=O,2.6% (inactive)
6,CN(C)CCCN(C)C,3.07% [at 6.97 µM] (inactive)
7,CCCCCCCC(=O)N(C)C,-1.84% (inactive)
8,C=CC(C)(CCC=C(C)C)OC(=O)C(C)C (centres undefined),2.83% (inactive)
9,CCOC(=O)COc1ccc2c(C)c(CCN(CC)CC)c(=O)oc2c1Cl,-2.17% [at 35.3 µM] (inactive)
10,COc1ccc(Cl)cc1C,25.8% (inactive)
11,Clc1ccc2c(c1)Nc1ccccc1S2,-23.1% [at 35.3 µM] (inactive)
12,N[C@H]1C(O)O[C@H](CO)[C@@H](O)[C@@H]1O (some centres undefined),3.27% [at 35.3 µM] (inactive)
13,CN(C)c1ccncc1,-15.3% (inactive)
14,CN(C)CCc1c[nH]c2ccc(C[C@H]3COC(=O)N3)cc12,3.94% [at 35.3 µM] (inactive)
15,CCCCS,6.58% (inactive)
16,C[C@@H](CN1CC(=O)NC(=O)C1)N1CC(=O)NC(=O)C1,-3.81% [at 35.3 µM] (inactive)
17,CCCCOCCCC,4.23% (inactive)
18,N=C(N)N,0.639% [at 35.3 µM] (inactive)
19,CCCC(=O)C(CC)Sc1ccoc1C (centres undefined),-2.75% (inactive)
20,C=CCON/C(CCC)=C1\C(=O)CC(C)(C)C(C(=O)OC)=C1O,14.2% (inactive)
21,CC/C=C\CCOC(=O)c1ccccc1,-25% (inactive)
22,CCCCC(CC)COC(=O)CC#N (centres undefined),-1.12% (inactive)
23,Cc1ccc(OC(=O)CC(C)C)cc1,3.89% (inactive)
24,O=P(O)(O)C(O)(Cc1cccnc1)P(=O)(O)O,-1.39% [at 35.3 µM] (inactive)
25,CCN1CCN(C(=O)N[C@@H](C(=O)N[C@@H]2C(=O)N3[C@@H]2SC(C)(C)[C@H]3C(=O)O)c2ccccc2)C(=O)C1=O,7.45% [at 35.3 µM] (inactive)
26,COc1cc(C(=O)NC2CCCNC2)cc(OC)c1OC (centres undefined),2.75% [at 35.3 µM] (inactive)
27,COc1cc2nc(N3CCN(C(=O)C4CCCO4)CC3)nc(N)c2cc1OC (centres undefined),-17% [at 35.3 µM] (inactive)
28,CC(C)C[P+](C)(CC(C)C)CC(C)C,-10.5% (inactive)

# Source: PubChem BioAssay (Tox21)
